{"source": "PubChem BioAssay (EPA / NIEHS)", "note": "The source made the active and inactive calls. Rule for the calls: active = hit-call score of the fitted dose curve at least 0.9, where 1 is the maximum; inactive = score below 0.9.", "data": [{"assay": "CCTE_Shafer_MEA_dev_inter_network_spike_interval_mean: CCTE's Neural Network Formation Assay for Mean Inter-network Spike Interval, Shafer Lab (AID 2284047);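 for AC50: potency for a decrease in mean inter-network spike interval below DMSO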", "experimental": "CCTE_Shafer_MEA_dev assay is conducted using Axion Biosystems 48 well microelectrode array (MEA) plates and Maestro recording system. Each well of the MEA plate contains a grid of 16 microelectrodes embedded in the culture surface. Electrically active cells, such as neurons, can be cultured over the electrodes, and electrical activity in these cells can be recorded extracellularly. The spontaneous firing of neurons is captured from each electrode on a microsecond timescale providing both temporally and spatially precise data. […] The CCTE_Shafer_MEA_dev assay uses primary cultures of rat cortical neurons. Recordings are made on days post-plating 5, 7, 9 and 12. As these cultures mature over time, neural networks develop functional activity and form cohesive networks in which electrical activity can be highly coordinated. CCTE_Shafer_MEA_dev_inter_network_spike_interval_mean is 1 of 19 assay components of the CCTE_Shafer_MEA_dev assay. It measures the average time interval between network spikes (temporally-clustered groups of actional potential firing across multiple electrodes) as the average time between peaks of consecutive network spikes during a recording in a microelectrode array (MEA) using Axion Biosystems Maestro 768 channel amplifier with the AxIS adaptive spike detector. To collapse across multiple recordings made on days post-plating 5, 7, 9 and 12, the trapezoidal area-under-the-curve of the component is calculated.Data from the assay component CCTE_Shafer_MEA_dev_inter_network_spike_interval_mean was analyzed into 1 assay endpoint. This assay endpoint, CCTE_Shafer_MEA_dev_inter_network_spike_interval_mean, was analyzed in the negative analysis fitting direction relative to DMSO as the negative control and baseline of activity. Using a type of functional reporter, gain or loss-of-signal activity can be used to understand electrical activity.\nOn the day prior to culture, each well was coated thoroughly with 150 uL of 0.05% polyethyleneimine (PEI, Sigma Cat P3143) in 50 mM HEPES (Sigma Cat H7523) at a pH of 8. The plate was incubated at 37C for one hour. PEI was rinsed out with 500 uL of sterile water three times. Plates were stored at 4C until the day of culture. This culture was plated at a seeding density of 1.5 x 10^5 cells/well on a 48-well MEA plate, prepared as described above. Cells were administered via a 25 uL media/laminin ([…]; Sigma Cat L2020-1MG) drop directly onto the microelectrode array, as adding the cells with the laminin results in better attachment than pre-coating with laminin. After 2 hours, an additional 475 uL of cortical media was added and the cells returned to the incubator. Exposure starts at day 0 of plating and is continued over twelve days of network development until the experiment is terminated. Cells are fed with fresh medium on DIV 5 and 9, following the recordings on those days. The entire volume of media in the well is exchanged and any vehicle or compound treatment is renewed. Complete details are found in OP-NHEERL/ISTD/SBB/TJS/2015-03-r0 (available on request, email shafer.tim@epa.gov). Measurement of the electrical activity is non-invasive, and recordings can be made from the same plate over multiple different days of the culture. In cortical neurons, this allows for the measurement of extracellular action potentials over the period during which networks form in the MEA plate.", "values": [{"molecule": "OCC(F)(F)C(F)(F)C(F)(F)C(F)F", "outcome": "inactive"}, {"molecule": "CC(C)(C)C(=O)CC(=O)C(F)(F)C(F)(F)C(F)(F)F", "outcome": "inactive"}, {"molecule": "O=C(O)C(F)(F)C(F)(F)C(F)F", "outcome": "inactive"}, {"molecule": "C=CC(=O)OCC(F)(F)C(F)(F)C(F)(F)C(F)(F)COC(=O)C=C", "outcome": "inactive"}, {"molecule": "OCC(F)(F)C(F)(F)C(F)(F)C(F)(F)C(F)(F)C(F)F", "outcome": "inactive"}, {"molecule": "CC(CCl)OP(=O)(OC(C)CCl)OC(C)CCl", "note": "(stereo not drawn)", "outcome": "inactive"}, {"molecule": "O=P(O)(O)OCCC(F)(F)C(F)(F)C(F)(F)C(F)(F)C(F)(F)C(F)(F)F", "outcome": "inactive"}, {"molecule": "COC(=O)CCC(F)(F)C(F)(F)C(F)(F)C(F)(F)F", "outcome": "inactive"}, {"molecule": "OCCCC(F)(F)C(F)(F)C(F)(F)F", "outcome": "inactive"}, {"molecule": "FC(F)(F)C(F)(F)C(F)(F)C(F)(F)C(F)(F)CCI", "outcome": "inactive"}, {"molecule": "O=S(=O)(OCC(F)F)C(F)(F)F", "outcome": "inactive"}, {"molecule": "OC[C@@H](O)[C@@H](O)[C@H](O)[C@@H](O)CO", "outcome": "inactive"}, {"molecule": "O=C(O)C(F)(F)C(F)(F)C(F)(F)C(F)(F)C(F)(F)C(F)(F)C(F)(F)C(F)(F)C(F)(F)C(F)F", "outcome": "inactive"}, {"molecule": "Cc1ccc(S(=O)(=O)OCC(F)(F)C(F)(F)C(F)(F)C(F)(F)C(F)(F)C(F)F)cc1", "outcome": "inactive"}, {"molecule": "FC(F)(F)C(F)(F)C(F)(F)C(F)(F)C(F)(F)C(F)(F)CC1CO1", "note": "(stereo not drawn)", "outcome": "inactive"}, {"molecule": "O=C(O)C(F)(F)C(F)(F)C(F)(F)F", "outcome": "inactive"}, {"molecule": "NC(=O)C(F)(F)C(F)(F)C(F)(F)C(F)(F)F", "outcome": "inactive"}, {"molecule": "OCC(F)(F)C(F)(F)C(F)(F)F", "outcome": "inactive"}, {"molecule": "N=C(N)C(F)(F)C(F)(F)C(F)(F)C(F)(F)C(F)(F)C(F)(F)C(F)(F)F", "outcome": "inactive"}, {"molecule": "O=C(O)C=C(C(F)(F)F)C(F)(F)F", "AC50": "15 µM (active)"}, {"molecule": "O=S(=O)(OCCOC(F)(F)F)C(F)(F)F", "outcome": "inactive"}, {"molecule": "O=C(O)C(F)(F)C(F)(F)C(F)(F)C(F)(F)C(F)(F)C(F)(F)C(F)(F)C(F)(F)Cl", "outcome": "inactive"}, {"molecule": "FC(F)(F)C(F)(F)CNCC(F)(F)C(F)(F)F", "outcome": "inactive"}]}]}
